The nature of test [1]: qHTS assay to identify small molecule antagonists of the androgen receptor (AR) signaling pathway using the MDA cell line in the presence of 0.5 nM R1881 - cell viability counter screen (AID 1259242). Also: nearly all actives have a fitted effect of over 45% in size. Also: potency is read from the fitted curve at half-maximal effect. The gist of the method: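 MDA-kb2 cells (MMTV-luciferase, AR/GR responsive) were treated with compounds plus 0.5 nM R1881 (final) for 16 hr at 37C, 0% CO2. Viability was then read in the same wells as live-cell protease fluorescence (CellTiter-Fluor, 30 min).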
For orientation: qHTS replaces the single test concentration by a dilution series.

A short description of test [2]: qHTS assay to identify small molecule HDAC inhibitors (AID 1259364). Also: nearly all actives have a fitted effect of over 45% in size. Also: potency is read from the fitted curve at half-maximal effect. A digest of the protocol: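 Wild-type HCT-116 cells, plated overnight at 37 C, exposed to compounds 2 hr at 37 C; luminogenic HDAC-Glo substrate then added 30 min at room temperature. Luminescence reports relative endogenous class I/II HDAC activity.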
A short description of test [3]: qHTS assay to identify small molecule agonists of the sonic hedgehog signaling (Shh) pathway - cell viability counter screen (AID 1259366). Also: nearly all actives have a fitted effect of over 50% in size. Also: potency is read from the fitted curve at half-maximal effect. A digest of the protocol: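 Viability measured fluorometrically (CellTiter-Fluor, 1hr, 37C) in 3T3 Gli1-Luc reporter cells after 23hr compound exposure within a 24hr incubation at 37C/5% CO2.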
Test [4] in a line: qHTS assay to identify small molecule antagonists of the sonic hedgehog signaling (Shh) pathway - cell viability counter screen (AID 1259367). Also: nearly all actives have a fitted effect of over 55% in size. Also: potency is read from the fitted curve at half-maximal effect. The gist of the method: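 Seed 3T3 Gli1-Luc cells at 2,000 per well; incubate 4 hr; add compound in DMSO, then conditioned medium; incubate at 37C with 5% CO2; add CellTiter-Fluor after 23 hr; read fluorescence 1 hr later.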
A short description of test [5]: qHTS assay to identify small molecule agonists of the sonic hedgehog signaling (Shh) pathway (AID 1259368; calls by dose curve; also: nearly all actives have a fitted effect of over 15% in size; also: potency is read from the fitted curve at half-maximal effect). A digest of the protocol: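 NIH/3T3-derived 3T3Gli1-Luc cells with stably integrated Gli1-driven firefly luciferase, 2,000 cells/well, compounds added after 4 hr. Incubated 24 hr at 37C, 5% CO2; luminescence read after 30 min with luciferase reagent at room temperature.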

The nature of test [6]: qHTS assay to identify small molecule antagonists of the sonic hedgehog signaling (Shh) pathway (AID 1259369; calls by dose curve; also: nearly all actives have a fitted effect of over 45% in size; also: potency is read from the fitted curve at half-maximal effect). A digest of the protocol:
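NIH/3T3-derived Gli1-Luc reporter cells plated 4 h, dosed with compound, then stimulated with conditioned medium for 24 h at 37 C. Firefly luciferase luminescence read after 30 min with detection reagent at room temperature.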

The nature of test [7]: qHTS assay to identify small molecule phospholipidosis (PLD) inducers (AID 1259344; active = well fitted curve in the direction sought with a large enough effect; an effect the other way counts as inactive or inconclusive; also: potency is read from the fitted curve at half-maximal effect). The gist of the method:
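Quantitative HTS in HepG2: compound plus LipidTOX Red dye for 24 h, paraformaldehyde fixation with Hoechst 33342, widefield high-content imaging; amiodarone as positive and DMSO as negative control.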

Test [8] can be described thus: qHTS assay to identify small molecule HDAC inhibitors - cell viability counter screen (AID 1259365). Also: series mostly up to about 92 µM; nearly all actives have a fitted effect of over 50% in size. A digest of the protocol:
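Viability readout: CellTiter-Glo luminescence. Wild-type HCT-116 cells, 2hr compound treatment following overnight attachment at 37 C.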

In test [9] the target is Estrogen receptor (Homo sapiens) (UniProt P03372). The test is described as follows: qHTS assay to identify small molecule antagonists of the estrogen receptor alpha (ER-alpha) signaling pathway using the BG1 cell line in the presence of 0.1 nM 17-beta-estradiol (AID 1259244). Also: nearly all actives have a fitted effect of over 50% in size. A digest of the protocol:
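VM7Luc4E2 cells (endogenous full-length ER-alpha, 4×ERE-luciferase), kept 5 days in phenol red-free, charcoal-stripped FBS medium; 4,000 cells/well. Compounds added with 0.1 nM (final) 17beta-estradiol, 22 hr at 37C; luminescence read with ONE-Glo after 30 min.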

SMILES strings stand for the structures. Several values for one entry are separate records, joined by “and”; a condition that tells them apart may be missing. Equal values may be shown once. Inconclusive results are not listed. The source holds several records for some structures; these can differ, active in one and inactive in another. Activity calls are given as the source filed them. Unless noted, calls follow the shape of the dose curve; as a rule, active = well fitted curve in the direction sought with a large enough effect in the repeat runs; inconclusive = weak or mixed curves; inactive = no such curve, though single readings can be large; an effect the other way counts as inactive or inconclusive.
% is scaled to controls: 0 for no effect and ±100 for the full control effect.

Chain of Estrogen receptor (Homo sapiens) (P03372 whole entry, looked up): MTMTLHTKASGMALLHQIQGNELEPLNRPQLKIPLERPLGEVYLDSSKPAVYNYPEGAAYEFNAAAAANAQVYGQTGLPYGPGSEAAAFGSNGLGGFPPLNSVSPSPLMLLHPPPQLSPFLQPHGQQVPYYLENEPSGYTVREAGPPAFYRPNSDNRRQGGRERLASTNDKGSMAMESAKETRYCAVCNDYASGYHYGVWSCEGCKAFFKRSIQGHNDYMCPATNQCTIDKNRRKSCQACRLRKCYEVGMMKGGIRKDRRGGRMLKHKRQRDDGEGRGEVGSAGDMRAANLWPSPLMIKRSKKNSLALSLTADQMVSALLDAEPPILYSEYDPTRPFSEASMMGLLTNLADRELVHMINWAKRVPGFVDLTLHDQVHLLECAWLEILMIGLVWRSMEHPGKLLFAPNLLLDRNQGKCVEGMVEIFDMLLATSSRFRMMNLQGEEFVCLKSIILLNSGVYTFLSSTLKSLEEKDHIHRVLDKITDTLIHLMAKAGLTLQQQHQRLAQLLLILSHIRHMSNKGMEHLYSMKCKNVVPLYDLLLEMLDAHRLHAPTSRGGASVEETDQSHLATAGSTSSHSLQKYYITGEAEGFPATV

Consider `CCCCCCCCCC(=O)OC`, for which the Potency result in [1], in [2], in test [3], in [4], in test [5] and in test [6] was “inactive” throughout.

Turning to `CC(=O)O[C@]1(C(C)=O)CC[C@H]2[C@@H]3C=C(Cl)C4=CC(=O)[C@@H]5C[C@@H]5[C@]4(C)[C@H]3CC[C@@]21C`, the Potency result in test [1], in test [2], in [3], in test [4] and in [5] was “inactive” in each case. For the same compound, the Potency in test [6] is 4.32 µM (active) and 27.3 µM (active) and inactive.

As for `O=c1oc(=O)c2cc3c(=O)oc(=O)c3cc12`, the Potency entry in [1], in test [2], in test [3], in test [4], in test [5] and in [6] was “inactive” each time.

On to `Clc1nc(Cl)c(Cl)c(Cl)c1Cl`, for which the Potency entry in [1], in [2], in test [3], in [4], in [5] and in [6] was “inactive” in each case.

For the compound `Nc1ccc(S(=O)(=O)Nc2cnc3ccccc3n2)cc1`, the Potency result in test [1], in test [7], in test [2], in test [3], in test [4] and in test [5] was “inactive” each time. In addition, the Potency result in [6] is “inactive”. In test [8], the call was inactive.

Take `O=C(c1ccc(OCCN2CCCCC2)cc1)c1c(-c2ccc(O)cc2)sc2cc(O)ccc12`: the Potency in [1] is 61.2 µM (active) and inactive; in test [3], 24.4 µM (active) and 24.3 µM (active) and 11.9 µM (active); in test [4], 24.4 µM (active) and 30.6 µM (active); in [6], 4.86 µM (active) and 2.73 µM (active) and 8.41 µM (active). The Potency result in test [7], in [2] and in test [5] was “inactive” each time. For the same compound, the compound was called inactive in test [8].

Regarding `O=CCc1ccccc1`, the Potency result in test [1], in [2], in test [3], in test [4] and in test [5] was “inactive” throughout. Also, the result in test [8] was inactive.

For the compound `CCCCc1oc2ccccc2c1C(=O)c1cc(I)c(OCCN(CC)CC)c(I)c1`, the Potency result in [9], in test [2], in test [4] and in test [5] was “inactive” throughout. Besides, the PLD induction in test [7] is -0.301% [at 7.66 µM] (inactive). The Potency in test [7] was 10 µM (active); in test [3], 43.6 µM (active); in test [6], 43.6 µM (active) and inactive.

For the compound `O=C=Nc1ccc(Cc2ccc(N=C=O)cc2)cc1`, the Potency entry in test [1], in test [2], in test [3], in test [4], in test [5] and in test [6] was “inactive” each time. In addition, the compound was called inactive in [8].

As for `COc1ccc(C(=O)CC(=O)c2ccc(C(C)(C)C)cc2)cc1`, the Potency result in test [1], in test [7], in test [2], in [3], in test [4] and in test [5] was “inactive” each time. The Potency result in [6] was “inactive”.

Consider `CN(C)C(=N)N=C(N)N`, for which the Potency entry in test [1], in [7], in test [2], in [3], in test [4] and in test [5] was “inactive” throughout. The Potency entry in test [6] is “inactive”. Moreover, the compound was classed as inactive in [8].

In the case of `OC[C@H]1O[C@@H]2O[C@H]3[C@H](O)[C@@H](O)[C@@H](O[C@H]4[C@H](O)[C@@H](O)[C@@H](O[C@H]5[C@H](O)[C@@H](O)[C@@H](O[C@H]6[C@H](O)[C@@H](O)[C@@H](O[C@H]7[C@H](O)[C@@H](O)[C@@H](O[C@H]8[C@H](O)[C@@H](O)[C@@H](O[C@H]1[C@H](O)[C@H]2O)O[C@@H]8CO)O[C@@H]7CO)O[C@@H]6CO)O[C@@H]5CO)O[C@@H]4CO)O[C@@H]3CO`, the Potency result in test [1], in [7], in test [2], in [3], in test [4] and in [5] was “inactive” throughout. Further, the Potency entry in [6] is “inactive”. The call in test [8] was inactive.

As to `CC(=O)c1ccccn1`, the Potency entry in [1], in [2], in test [3], in test [4], in test [5] and in test [6] was “inactive” in each case.

Consider `CCOC(=O)C(C#N)=C(c1ccccc1)c1ccccc1`, for which the Potency result in test [1], in test [7], in test [2], in test [3], in test [4] and in test [5] was “inactive” each time. The Potency entry in test [6] was “inactive”. Also, the call in test [8] was inactive.

As to `CCCC(=O)O`, the Potency result in test [1], in test [7], in test [2], in [3], in [4] and in test [5] was “inactive” throughout. The Potency result in test [6] was “inactive”.

For the compound `CC(C)Oc1ccc2c(=O)c(-c3ccccc3)coc2c1`, the Potency result in test [1], in test [7], in [3], in [4] and in test [6] was “inactive” each time. Moreover, the Potency in test [2] was 2.37 µM (active).

As for `O=C(c1ccccc1)c1ccccc1O`, the Potency entry in [1], in [2], in test [3], in test [4], in test [5] and in test [6] was “inactive” in each case. Also, the compound was classed as inactive in [8].

Turning to `Brc1cc(Oc2cc(Br)c(Br)c(Br)c2Br)c(Br)c(Br)c1Br`, the Potency entry in test [1], in test [2], in [3], in test [4], in test [5] and in test [6] was “inactive” in each case. In addition, the outcome in test [8] was inactive.

Turning to `c1ccc(Nc2ccccc2)cc1`, the Potency result in [1], in test [2], in test [3], in [4], in test [5] and in test [6] was “inactive” each time. The compound was classed as inactive in test [8].

Take `CCCCC(CC)COP(=O)(OCC(CC)CCCC)OCC(CC)CCCC` (centres undefined): the Potency result in test [1], in test [2], in [3], in [4], in [5] and in test [6] was “inactive” in each case. Besides, the outcome in test [8] was inactive.

Take `C/C=C/C(=O)O`: the Potency result in [1], in test [2], in [3], in test [4], in [5] and in test [6] was “inactive” each time.

With `NNc1ccc(C(=O)O)cc1`, the Potency entry in [1], in test [3], in test [4] and in [6] was “inactive” throughout. The Potency is 2.47 µM (active) and 6.93 µM (active) in [2]; 5.5 µM (active) in test [5]. Further, the compound was called inactive in test [8].

For the compound `COC(=O)c1ccccc1`, the Potency result in test [1], in test [2], in test [3], in test [4], in test [5] and in test [6] was “inactive” in each case. The call in test [8] was inactive.

Values taken from PubChem BioAssay (Tox21).
